# Measurements taken from PubChem BioAssay AID602410 (Johns Hopkins Ion Channel Center, 2012).
# The campaign covered roughly 340,000 compounds. About 2,800 (0.82%) were called active.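 Rule for the calls: active = B-score under library mean minus 4 SD, starting fluorescence ratio at most library mean plus 5 SD; inactive = the rest.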 The entries come from a sample that favours actives as a whole.
# Target: Potassium channel subfamily K member 3 (Homo sapiens) (UniProt O14649)
# Experiment: blockers of TASK1 two-pore potassium channel – CHO cells, FluxOR thallium flux, B-score, primary screen (AID 602410);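 for B-score: more negative B-score means stronger inhibition of thallium flux through KCNK3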
# Details: CHO-KCNK3 thallium flux, FluxOR fluorescence, at 10 µM; active compounds read low
# Chain of Potassium channel subfamily K member 3 (Homo sapiens) (O14649 whole entry, looked up): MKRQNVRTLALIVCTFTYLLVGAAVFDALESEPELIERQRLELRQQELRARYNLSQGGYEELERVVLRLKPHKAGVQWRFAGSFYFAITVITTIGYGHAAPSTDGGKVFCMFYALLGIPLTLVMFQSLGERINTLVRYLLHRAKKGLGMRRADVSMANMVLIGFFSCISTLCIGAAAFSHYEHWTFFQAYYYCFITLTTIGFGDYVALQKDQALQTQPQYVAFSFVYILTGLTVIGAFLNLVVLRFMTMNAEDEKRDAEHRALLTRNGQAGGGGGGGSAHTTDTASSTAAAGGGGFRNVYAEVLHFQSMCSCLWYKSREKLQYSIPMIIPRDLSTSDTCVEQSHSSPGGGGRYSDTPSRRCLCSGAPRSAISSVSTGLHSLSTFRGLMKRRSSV
row,Compound,B-score
1,[O-][n+]1ccc(OCc2ccccc2)cc1,-9.05 (active)
2,O=C(NC(=S)Nc1ccccc1N1CCCCC1)c1ccc(F)cc1,inactive
3,O=C(NC1Cc2ccccc2C1)c1cc(COc2cccc(C(F)(F)F)c2)on1,inactive
4,COc1ccc(NC(=O)c2cc3nc(-c4ccccc4)cc(C)n3n2)cc1OC,inactive
5,Cc1ccc(C(=O)N2CCCC(c3ccccc3)=N2)cc1,inactive
6,O=C(NCCCN1CCOCC1)c1cc2c(s1)CCC2,inactive
7,Cc1nn(CC(=O)NCc2ccccn2)c(C)c1[N+](=O)[O-],inactive
8,COc1ccccc1C(=O)NCC(=O)NCCSc1ccc(Br)cc1,inactive
9,Cc1ccc(CN(CC(=O)NCC2CCCO2)S(=O)(=O)c2ccc(C)cc2)cc1 (configuration not stated),inactive
10,Cc1cccc(-c2nc3ccc(C(=O)NCCN4CCN(C)CC4)cc3nc2-c2cccc(C)c2)c1,-9.46 (active)
11,O=C(c1c(F)cccc1Cl)N1CCN(c2ccccn2)CC1,inactive
12,COc1ccc(NC(=O)c2sc3nc(C)nc(N4CCN(c5ccccn5)CC4)c3c2C)c(OC)c1,inactive
13,O=C(NC(=S)N1CCN(Cc2ccccc2)CC1)c1ccccc1,inactive
14,COC(=O)c1ccc(COC(=O)C2CCN(S(=O)(=O)c3c(Cl)cccc3Cl)CC2)o1,-10.8 (active)
15,COc1ccc(OCCNS(=O)(=O)Cc2ccccc2)cc1,inactive
16,O=C(N/N=C/c1sc(N2CCCCC2)nc1-c1cccs1)c1cccnc1,-10.7 (active)
17,COc1ccccc1N1CCN(c2nc(C)cc(=O)[nH]2)CC1,inactive
18,CCC(C)(C)NC(=O)/C=C/c1cc(OC)c(OC)c(S(=O)(=O)N2CCc3ccccc32)c1,inactive
19,COc1ccc(CNC(=O)C2CCC(CNc3c(N4CCOCC4)c(=O)c3=O)CC2)cc1 (configuration not stated),inactive
20,CC[n+]1cc(C)ccc1/C=C/c1ccc(N(C)C)cc1,-8.95 (active)
21,CCCC(C)c1nnc(NC(=O)C2CC(=O)N(c3ccc(OCC)cc3)C2)s1 (configuration not stated),inactive
22,CCN(CC)CCN(C(=O)c1cc(Cl)sc1Cl)c1nc2cc3c(cc2s1)OCO3,-8.98 (active)
23,CCCCCCCCn1c2c(c(=N)c3c1CCC3)CCCC2,-9.82 (active)

row,Compound,B-score
1,COc1ccc(Cl)cc1NC(=O)NCC1CCN(Cc2ccccc2F)CC1,inactive
2,CC(=O)c1c(Nc2ccccc2)sc(C(=O)c2ccccc2)c1C,inactive
3,Cc1ccc2nc(N3C(=O)C(O)=C(C(=O)c4ccco4)C3c3cccc(O)c3)sc2c1 (configuration not stated),inactive
4,O=C(CN(CC1CCCO1)C(=O)CNS(=O)(=O)c1ccc(Cl)cc1)NCc1ccccc1 (configuration not stated),inactive
5,O=C(NC(=S)N1CCCCC1c1cccnc1)c1ccccc1 (configuration not stated),inactive
6,C/C(=N/NC(=O)c1ccc(Br)o1)c1ccc(C)o1,inactive
7,O=C(Nc1ccccc1-c1ccccc1)c1cccs1,inactive
8,CCN1CCN(C(=O)N[C@@H](C(=O)N[C@@H]2C(=O)N3C(C(=O)O)=C(CSc4nnnn4C)CS[C@H]23)c2ccc(O)cc2)C(=O)C1=O,inactive
9,CS(=O)(=O)N1CCCC(C(=O)N2CCOCC2)C1 (configuration not stated),inactive
10,N#Cc1cccc(NC(=O)COC(=O)c2ccccc2C(=O)c2ccc(Cl)c([N+](=O)[O-])c2)c1,-11.8 (active)
11,CC(=O)Nc1ccccc1OC(C)C(=O)N1CCC(C)CC1 (configuration not stated),inactive
12,COc1ccccc1N1CCN(C(=O)c2cn(-c3ccccc3)nc2-c2cccnc2)CC1,inactive
13,Cc1cc(C)c(S(=O)(=O)c2ccccc2)c(OC(=O)c2c(F)cccc2Cl)n1,-14.3 (active)
14,O=C(CCn1nnc2ccccc21)OCC(=O)c1ccc([N+](=O)[O-])cc1,inactive
15,Cc1ccc(F)c(NC(=O)CCOc2ccccc2C)c1,inactive
16,Cc1nc2ccccc2cc1OCc1ccc(F)cc1,-11.4 (active)
17,COC(=O)COc1ccc2c(c1C)O/C(=C\c1ccco1)C2=O,inactive
18,Cc1cccc(N(C(=O)Cc2cccs2)C(C(=O)NC2CCCC2)c2ccsc2)c1 (configuration not stated),inactive
19,Nc1nnc(SCC(=O)NCC(=O)Nc2ccc(F)c(F)c2F)s1,inactive
20,CSc1nnc2c(n1)OC(c1ccsc1)N(C(C)=O)c1ccccc1-2 (configuration not stated),-9.55 (active)
21,CC(C)N1CCC(NC(=O)Nc2ccccc2)CC1,inactive
22,Cc1nc2nc[nH]n2c(=O)c1NC(=O)c1cccc(OCC(C)C)c1,inactive
23,COc1ccc(F)cc1C(=O)C1CCCN(C(=O)CCc2ccccn2)C1 (configuration not stated),inactive

row,Compound,B-score
1,Cc1nonc1C1CCCN1C(=O)c1cc(COc2cccc(C(F)(F)F)c2)on1 (configuration not stated),-9.02 (active)
2,CCc1cc(C(N)=O)c(NC(=O)c2ccc(OC)cc2)s1,inactive
3,CCCNC(=O)c1ccc(N2CCC3(CC2)CC(c2cccc(Br)c2)=NO3)c(NC(=O)c2ccco2)c1,inactive
4,O=[N+]([O-])c1cccc(C=NN=Cc2ccccc2O)c1,inactive
5,Cc1cc(C)cc(NC(=O)C2CCCN(S(=O)(=O)c3ccc4[nH]c(=O)ccc4c3)C2)c1 (configuration not stated),inactive
6,CC(NCC(=O)Nc1cc(Cl)cc(Cl)c1)c1ccccc1 (configuration not stated),inactive
7,CCOc1ccc(C2c3[nH]c4ccccc4c3CCN2Cc2cn(CC)nc2C)cc1 (configuration not stated),inactive
8,CC1CCN(C(=O)/C(=C\c2ccccc2F)NC(=O)c2ccccc2)CC1,inactive
9,CN(C)CCN(C(=O)C1CCCCC1)c1nc2cc3c(cc2s1)OCO3,inactive
10,COc1cccc(NC(=O)CN(C)C(=O)/C=C/c2cc(OC)ccc2OC)c1,inactive
11,S=c1[nH]nc(-c2ccco2)n1/N=C/c1ccc(Br)s1,inactive
12,CC(C)OCC(O)CN1CCN(C(c2ccccc2)c2ccccc2)CC1 (configuration not stated),inactive
13,O=C(CSc1nc2ccccc2c(=O)n1Cc1ccc(F)cc1)NCC1CCCO1 (configuration not stated),inactive
14,COc1ccc(C(C)=O)cc1COc1ccc(Cl)c(C)c1,-10.4 (active)
15,O=C(COC(=O)Cn1[nH]c(=O)c2ccccc2c1=O)Nc1ncc(Cl)cc1Cl,inactive
16,COc1ccc(C(C(=O)NC(C)(C)C)N(C(=O)Cn2nnc3ccccc32)c2ccc(C(C)=O)cc2)cc1O (configuration not stated),inactive
17,Cc1c(C(=O)NCC2CCCO2)sc2nc(-c3ccccc3)cn12 (configuration not stated),inactive
18,Cc1noc(C)c1S(=O)(=O)N(CC(=O)Nc1ccc2c(c1)OCCO2)c1ccc(C(C)C)cc1,inactive
19,CCCCCCC(O)(CCN1CCCCC1)c1ccccc1 (configuration not stated),inactive
20,CN(CC(=O)NCCc1ccc(S(N)(=O)=O)cc1)CC(=O)Nc1ccc(F)c(F)c1F,inactive
21,COC(=O)c1ccc(-n2cnc3ccccc32)nc1,inactive
